Screening data: PubChem, National Center for Advancing Translational Sciences (NCATS)
NS1 inh: influenza NS1 inhibition | Potency, µM (top dose mostly 46.1 µM) | 270,000 tested, 0.4% active | AID 2326; note: actives are rising curves; nearly all actives have a fitted effect of over 50% in size
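Compounds were scored for reversing the slow growth caused by influenza A NS1 in S. cerevisiae, measured by optical density at 600 nm. Assay medium contained 2% galactose at pH 6.0; NS1-free yeast of the same strain were the positive control.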
SARS PLpro yeast: SARS-CoV PLP inhibition in yeast; Potency, µM (highest dose often 32.9 µM), most hits filed as activators; S. cerevisiae expressing SARS-CoV PLpro, growth rescue; 330,000 tested, 0.19% active; AID 485353; note: nearly all actives have a fitted effect of over 55% in size
CHX counter: counter-screen hit for Shiga toxin inhibitors, cycloheximide; cell reporter, cycloheximide protein synthesis inhibition counterscreen; max response, %; 300,000 tested, 12% active; in the data active = max response mostly above about 13%, no sharp cut-off; inactive = mostly below about 14%; note: read at 38.3 µM for the half of the compounds with a filed dose
Shiga toxin inh: inhibitors of Shiga toxin in Vero cells | 290,000 tested, 9.2% active | inhibition, % at 38.7 µM | Vero cells, Shiga toxin protein synthesis inhibition reporter; in the data active = inhibition mostly above about 28%, no sharp cut-off; inactive = mostly below about 43%
Of the large screens only hits and unclear results are named; the others gave an inactive call. Only some compounds are listed: those with a hit (about 12% of all), similar ones and a draw of the others. Unless noted, calls come from the whole dose curve.

CC(C)(C)c1ccc(-c2nnc(SCC(=O)c3ccc4c(c3)OCCO4)o2)cc1	none
COc1ccccc1/C=N/Nc1cc(C)nc(N2CCOCC2)n1	CHX counter 24
CC(/C=C/c1ccco1)=N/NC(=O)c1ccc(C)nc1	none
O=C(CC(=O)c1ccccc1)Nc1cccnc1Cl	CHX counter 44, Shiga toxin inh 73
COc1ccccc1NCCC(=O)OCC(=O)NC1CCCC(C)C1C (centres undefined)	none
O=C(CCC1CCCC1)NCc1ccccn1	none
CCc1sc(C(=O)Nc2ncccc2O)cc1C	CHX counter 36.4, Shiga toxin inh 45.6
CC(C)(C)OC(=O)NCCc1nnc(SCc2ccccc2Cl)o1	none
O=C(COC(=O)c1ccccc1Nc1ccc(SC(F)F)cc1)NCc1ccco1	CHX counter 33, Shiga toxin inh 63
COC(=O)C1=C(CCc2ccccc2)NC(=O)NC1c1ccc(Br)cc1 (centres undefined)	none
COc1ccc(N2C(=O)CC(=O)NC2=O)cc1	none
COc1cccc(CN(C)C(=O)C2CCN(S(=O)(=O)c3ccc(C)cc3)CC2)c1OC	none (no result: NS1 inh, CHX counter, Shiga toxin inh)
O=C(Nc1ccncc1)c1ccc2ncsc2c1	none (no result: NS1 inh, CHX counter, Shiga toxin inh)
Cc1ccccc1-c1nnc(CN2CCC(C)CC2)o1	CHX counter 27, Shiga toxin inh 71
Cn1c(SCC(=O)Nc2cccnc2)nnc1-c1ccccc1F	none (no result: NS1 inh)
COc1ccc(CC(=O)N(CC2CCCO2)c2nc3ccccc3s2)cc1 (centres undefined)	CHX counter 27.2
O=C(CS(=O)(=O)c1ccccc1)Nc1ccc(Cl)cn1	Shiga toxin inh 67.0
COc1ccc(OC)c(Nc2nc(-c3sc(N)nc3C)cs2)c1	none
CCCN(CC1CCCO1)C(=O)CCc1nnc(-c2cc(C)on2)o1 (centres undefined)	CHX counter 15.8, Shiga toxin inh 51.0
CCn1nc2cc(C(=O)NCCc3cccs3)ccc2c1OC	CHX counter 40, Shiga toxin inh 75
Cc1ccc(Nc2nnc(SCC(=O)NCC3CCCO3)s2)cc1C (centres undefined)	none (no result: NS1 inh, CHX counter, Shiga toxin inh)
O=C(COc1ccc(Cl)cc1)Nc1cnn(Cc2c(Cl)cccc2Cl)c1	none
CC(C)CN=c1cc(-c2ccccc2)oc2ccc(Cl)cc12	CHX counter 35
COc1ccc(Cc2nc(-c3ccc(Cl)cc3)no2)cc1	CHX counter 21, Shiga toxin inh 49
CCOc1cc(NC(=S)NCCCN2CCOCC2)c(OCC)cc1NC(=O)c1ccco1	none
CCOC(=O)c1c(C)[nH]c(C(=O)COC(=O)[C@H](C)NC(=O)c2ccccc2Cl)c1C	CHX counter 27.8, Shiga toxin inh 48.8
Cc1noc(C)c1S(=O)(=O)N(C)C[C@H]1Oc2c(cccc2N(C)C)C(=O)N([C@H](C)CO)C[C@@H]1C	none (no result: NS1 inh, CHX counter, Shiga toxin inh)
Cc1sc2nc(SCC(=O)NCc3ccco3)n(CCc3ccccc3)c(=O)c2c1C	SARS PLpro yeast inconclusive
CCOC(=O)c1cn(CC)c2c(ccc3ccccc32)c1=O	CHX counter 34.7, Shiga toxin inh 41.8
Cc1ccc(C(=O)N(c2ccccc2)C2CC(C)N(C(=O)c3ccco3)c3ccccc32)cc1 (centres undefined)	CHX counter 17.7
Cc1cc(C)c(NC(=O)COC(=O)CCc2ccc(S(=O)(=O)N3CCCCC3)cc2)c(C)c1	none
NC(=O)c1ccccc1N/C=C/C(=O)c1ccco1	CHX counter 30.0, Shiga toxin inh 68.8
O=C(N/N=C/c1ccc(F)cc1)c1ccc(Br)cc1	none
CCn1nnc2sc3c(c2c1=O)CCC(C)C3 (centres undefined)	CHX counter 38.0
c1ccc(CSc2ccc(-c3ccco3)nn2)cc1	CHX counter 26
N=c1oc2cc(O)ccc2cc1C(=O)Nc1ccccn1	CHX counter 14, Shiga toxin inh 52
COc1ccc(CNc2cc(C)ccc2C)c(OC)c1OC	none
CC(C)CCOCc1nc2sc3c(c2c(=O)[nH]1)CCC(C)C3 (centres undefined)	NS1 inh inconclusive
CNc1nc2c(C)cccn2c(=O)c1C=NCc1ccccc1	none
NC(=O)c1ccccc1NC(=O)CSC1=NCCS1	SARS PLpro yeast inconclusive, CHX counter 11
Cc1ccc(CNc2ccc3c(c2)nc(C)n3C)cc1	CHX counter 30 (no result: Shiga toxin inh)
CC(C)NC(=O)c1ccc(CSCc2ccccc2Cl)o1	CHX counter 26.5
CCc1ccc(C(=O)/C=C2\Sc3ccccc3NC2=O)cc1	CHX counter 50, Shiga toxin inh 88
Cc1ccc(CSc2ncnc3c2cnn3-c2ccccc2)cc1	none
COCCNC(=O)/C(C#N)=C/c1cccs1	CHX counter 14
